# Values joined by “and” are separate entries in the source; they are usually repeats but may differ in a detail not shown here. Equal values may be shown once. Active and inactive are the calls of the source. Unless noted, how the calls were made is not given here.
# Legend:
# [1] = test system: Aerobactin synthetase IucA (Klebsiella pneumoniae); experiment: IucA aerobactin synthetase inhibitors, biochemical, Tocris library, absorbance (AID 1345561); conditions: purified IucA enzyme assay, absorbance (OD) read-out; stronger effect = lower value;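 tested at 8 µM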;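 further: 100% = enzyme without compound and 0% = no enzyme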
# [2] = sensitizers of A549 cells to miR-34 induction, primary screen, imaging, A549 dox-inducible miR-34, nuclei and caspase counts (AID 1347080;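 active means compounds whose cell count with miR-34 switched on is under 0.7 times the count with it off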); conditions: A549 miR-34 inducible, Hoechst nuclei count, 48 h
# [3] = inhibitors of Cryptococcus chitosan production, flow cytometry, Cibacron Brilliant Red staining (AID 1347148); conditions: Cryptococcus neoformans chitosan, stronger effect = lower value; at 10 µM unless noted;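 further: compound exposure lasted three days at 37 degrees C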
# [4] = viability rescue of complex I mutant cybrids, primary screen, cell-based, galactose medium, ATP luminescence (AID 1645843;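 active means z-score of at least 1.8 in each of two replicates, scored against plate mean and spread of sample wells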;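 further: positive z means more ATP and so rescue of galactose-driven cybrid death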); conditions: complex I mutant cybrid cells, 72 h, stronger effect = higher value
# [5] = circadian clock period modulators, cell-based, LOPAC library, luminescence reporter (AID 2774); conditions: circadian reporter cells, at 7 µM, actives lie on both sides;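 further: values are relative to mean of DMSO wells on each plate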
# [6] = test system: Hepatitis C virus NS3 helicase; experiment: HCV NS3 helicase inhibitors, primary screen, biochemical, fluorescence polarization, LOPAC1280 library (AID 687035; in the data active means inhibition above about 37%); conditions: Purified HCV NS3 helicase, Cy5-dT15 ssDNA binding fluorescence polarization; stronger effect = higher value; concentration not given here
# [7] = Cy5 fluorescence quenching or enhancement artefacts, artefact control for HCV NS3 helicase inhibitor project, biochemical, LOPAC1280 (AID 687037); conditions: Cy5-DNA-NS3h complex fluorescence interference counterscreen
# [8] = phospholipid biosynthesis inhibitors in animal cells, primary screen, cell-based, LOPAC library, screen 4 (AID 1347384); conditions: phospholipid biosynthesis inhibition screen, at 10 µM
# [9] = liver-stage malaria parasite growth inhibition, primary screen, cell-based, HepG2, luciferase luminescence, HepG2 viability (AID 624349; in the data active means parasite load remaining mostly below about 12%, no sharp cut-off; inactive means mostly above about 10%;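 further: 100% = mean of DMSO negative control wells on the same plate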); conditions: P. berghei liver stage in HepG2, luciferase luminescence, concentration not given here; parasite load remaining: stronger effect = lower value; viability: measured here: HepG2 viability without parasites
# [10] = modifiers of HSF1 nuclear foci, imaging, Selleck Cancer Library (AID 1347162; in the data active means plate-normalised HSF1 focus index below about 0.46); conditions: human cells, at 10 µM; SSMD: measured here: HSF1 foci SSMD mean; cell count: measured here: cell number; plate-normalised HSF1 focus index: stronger effect = lower value
# [11] = LFS_MB_P medulloblastoma growth inhibition, cell-based, chromothripsis tumors, cisplatin or BGB combos (AID 1671449; in the data active means inhibition above about 80%;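 further: cells exposed for 96 hours; 0% = vehicle DMSO and 100% = killing by high DMSO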); conditions: LFS_MB_P medulloblastoma cells
# [12] = HDN33 neuroblastoma growth inhibition, cell-based, chromothripsis tumors, cisplatin or BGB combos (AID 1671450; in the data active means inhibition above about 80%;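 further: cells exposed to compound for four days; 0% = vehicle DMSO and 100% = cell killing by high DMSO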); conditions: HDN33 neuroblastoma cells, stronger effect = higher value
# [13] = ICB984 medulloblastoma cell growth inhibition, synergistic combos for chromothripsis tumors, cisplatin or BGB combos (AID 1671451); conditions: ICB984 medulloblastoma cells, drug combinations, stronger effect = higher value;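 further: cells exposed for 96 hours before readout; 0% = vehicle DMSO and 100% = killing by high DMSO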
# [14] = HTB85 osteosarcoma cell growth inhibition, synergistic combos for chromothripsis tumors, BGB or cisplatin IC20 combos (AID 1671453; in the data active means inhibition above about 80%;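 further: cells exposed for 96 hours before readout; 0% = vehicle DMSO and 100% = high DMSO killing control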); conditions: HTB85 osteosarcoma cells, drug combinations, stronger effect = higher value
# [15] = stronger effect = lower value, cell number ratio, induced over uninduced
# [16] = measured here: relative caspase fold change +Dox/-Dox
# [17] = measured here: total cells with miR-34 induction, stronger effect = lower value
# [18] = measured here: total cells without miR-34 induction
smiles,measurement,setting,value
O=C(NCCCCCCNC(=O)ON=C1CCCCC1)ON=C1CCCCC1,remaining activity,[1],126% (inactive)
same,fold change,[2]; [15],0.722 (inactive) and 0.829 (inactive)
same,fold change,[2]; [16],1.07 and 1.04
same,cell count,[2]; [17],3570 and 6850
same,cell count,[2]; [18],4940 and 8260
same,fold fluorescence,[3],7.89 [at 126.7 µM] (inactive)
same,z-score,[4],-0.255 (inactive)
CC(C)(C)c1cc(O)c(C(C)(C)C)cc1O,remaining activity,[1],129% (inactive)
same,fold change,[2]; [15],1.1 (inactive) and 0.907 (inactive)
same,fold change,[2]; [16],1.08 and 0.716
same,cell count,[2]; [17],1530 and 6190
same,cell count,[2]; [18],1390 and 6820
same,fold fluorescence,[3],11.1 [at 224.9 µM] (inactive)
same,z-score,[4],-0.7 (inactive)
CCSC(=N)N,period change,[5],0.115 h (inactive)
same,inhibition,[6],-2% (inactive)
same,fluorescence ratio (interference),[7],1 (inactive)
same,remaining activity,[1],116% (inactive)
same,fold change,[2]; [15],1.03 (inactive) and 0.939 (inactive) and 0.949 (inactive)
same,fold change,[2]; [16],0.74 and 0.98 and 1.59
same,cell count,[2]; [17],10300 and 5940 and 9910
same,cell count,[2]; [18],10000 and 6330 and 10400
same,outcome,[8],inactive
same,z-score,[4],0.125 (inactive) and 0.13 (inactive)
N.N.O=C(O)C1(C(=O)O)CCC1.[Pt],parasite load remaining,[9],105% (inactive) and 45.1% (inactive)
same,viability,[9],75.3% and 97.1%
same,remaining activity,[1],100% (inactive)
same,fold change,[2]; [15],0.91 (inactive) and 1.06 (inactive)
same,fold change,[2]; [16],1.49 and 3.05
same,cell count,[2]; [17],7500 and 6220
same,cell count,[2]; [18],8240 and 5890
same,SSMD,[10],2.09
same,cell count,[10],7840
same,plate-normalised HSF1 focus index,[10],1.08 (inactive)
same,z-score,[4],-0.15 (inactive)
same,inhibition,"[11]; at 0.5 µM, stronger effect = higher value",-25.8% (inactive) and -25% (inactive)
same,inhibition,"[11]; measured here: combination with BGB IC20, at 0.005 µM",-21.9% and -15.8%
same,inhibition,"[11]; measured here: combination with BGB IC40, at 0.005 µM",-33.4% and -11.2%
same,inhibition,"[11]; measured here: combination with BGB IC40, at 0.05 µM",-8.87% and -31.1%
same,inhibition,"[11]; measured here: combination with cisplatin, at 0.5 µM, stronger effect = higher value",-41.1% and -20.3%
same,inhibition,"[11]; measured here: combination with cisplatin, at 5 µM, stronger effect = higher value",-26.5% and -12.9%
same,inhibition,"[12]; BGB combo, at 5 µM",-9.54% and -0.176%
same,inhibition,[12]; at 0.5 µM,-16.9% (inactive) and -34.4% (inactive)
same,inhibition,"[12]; cisplatin combo, at 5 µM",-4.51% and -16.2%
same,inhibition,"[12]; measured here: with BGB IC20 combination, at 0.5 µM",-16.3% and -33.3%
same,inhibition,"[12]; measured here: with cisplatin IC20 combination, at 0.5 µM",7.01% and -41.5%
same,inhibition,"[12]; single agent, at 5 µM",-8.33% and -8.24%
same,inhibition,"[13]; BGB IC20 combo, at 0.005 µM",-23.8% and 9.43%
same,inhibition,"[13]; BGB IC40 combo, at 0.005 µM",-28.7% and -26%
same,inhibition,"[13]; BGB IC40 combo, at 0.05 µM",-33.8% and -31.4%
same,inhibition,[13]; at 0.5 µM,-17.7% (inactive) and -35.2% (inactive)
same,inhibition,"[13]; cisplatin combo, at 0.05 µM",-33.8% and -36.1%
same,inhibition,"[13]; cisplatin combo, at 0.5 µM",-26.5% and -43.2%
same,inhibition,"[13]; cisplatin combo, at 5 µM",-41.9% and -11%
same,inhibition,"[13]; measured here: 5 uM single agent, at 5 µM",-8.78% and -6.62%
same,inhibition,[14]; at 0.5 µM,-12.1% (inactive) and -29.4% (inactive)
same,inhibition,"[14]; measured here: with BGB IC20, at 0.5 µM",-30.4% and -34.9%
same,inhibition,"[14]; measured here: with BGB IC20, at 5 µM",11.7% and -2.3%
same,inhibition,"[14]; measured here: with cisplatin IC20, at 0.5 µM",2.42% and -41.2%
same,inhibition,"[14]; measured here: with cisplatin IC20, at 5 µM",0.587% and 34.7%
same,inhibition,"[14]; single agent, at 5 µM",-3.92% and 13.4%
COc1ccc(Br)cc1S(=O)(=O)NC(=O)/C=C/c1ccccc1Cc1ccc2ccccc2c1,remaining activity,[1],102% (inactive)
same,fold change,[2]; [15],1.05 (inactive) and 0.853 (inactive)
same,fold change,[2]; [16],1.89 and 2.15
same,cell count,[2]; [17],9590 and 8680
same,cell count,[2]; [18],9110 and 10200
same,outcome,[8],inactive
same,z-score,[4],0.395 (inactive) and 0.085 (inactive)
